Measured values reported in PubChem BioAssay (NCATS).
“And” between values parts separate entries of the source, which are not always exact repeats. Equal entries are not always repeated. Records with an inconclusive call do not appear. Entries that show only a call come without a potency. The source made the active and inactive calls. Unless noted, calls follow the shape of the dose curve; as a rule, active = well fitted inhibition curve with a large enough effect; inconclusive = small, poorly fitted or top-dose-only effect; inactive = flat fitted curve, though single readings scatter. Peptide text beside a SMILES is read from it.

How the values were obtained:
[1] = biological target: Ubiquitin carboxyl-terminal hydrolase 1 (Homo sapiens) (UniProt O94782); assay: Inhibitors of USP1/UAF1: Pilot qHTS (AID 504865); also: nearly all actives have a fitted effect of over 35% in size; also: potency is read from the fitted curve at half-maximal effect;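 as to activity change, negative = inhibition: rhodamine fluorescence freed from ubiquitin-rhodamine substrate followed over time; top concentration of the series differs between compounds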
Method in brief: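 Enzyme-free wells gave the negative control, while test wells held 1nM USP1/UAF1 preincubated with compound for 15 min at room temperature. Ub-Rho at 150nM final started the reaction, and fluorescence at 480/540 nm was recorded kinetically.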

[2] = biological target: DNA dC->dU-editing enzyme APOBEC-3G (Homo sapiens) (UniProt Q9HC16); assay: qHTS for inhibitors of Vif-A3G interactions: Validation (AID 588379)
Method in brief: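 Yellow fluorescence (Ex 488, Em 500-530) of Vif-coexpressing HeLa A3G-eYFP cells, scanned by Acumen cytometer, reports blocked A3G degradation. Cells plated at 700/well overnight at 37 deg C before compound addition, then a further overnight compound incubation at 37 deg C.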

[3] = biological target: Glucocorticoid receptor (Homo sapiens) (UniProt P04150); assay: qHTS assay for small molecule agonists of glucocorticoid receptor signaling (AID 588532; active = well fitted curve in the direction sought with a large enough effect in the signal ratio, with a control signal flat; the % refers to the signal ratio); details: HeLa MMTV-bla, beta-lactamase ratio, agonist, 18 h; stronger effect = higher value; percent of dexamethasone control, DMSO zero
Method in brief: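 Titration series, up to 92 uM, applied to GRE-bla HeLa cells for 18 h at 37 C. Detection by CCF4 FRET substrate after 2 h at RT.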

[4] = biological target: Glucocorticoid receptor (Homo sapiens) (UniProt P04150); assay: qHTS assay for small molecule antagonists of glucocorticoid receptor signaling (AID 588533; active = well fitted inhibition curve with a large enough effect in the signal ratio, with a control signal flat, not every such curve was filed as active; the % refers to the signal ratio;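 also: cells stimulated with 2 nM dexamethasone as agonist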)
Method in brief: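 Antagonist-mode qHTS: compound titrations added to GRE-bla HeLa cells, then dexamethasone 2 nM final; 18 h, 37 C. CCF4 FRET fluorescence normalized to dexamethasone and DMSO; IC50 from Hill fit.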

[5] = qHTS assay for small molecule antagonists of peroxisome proliferator-activated receptor delta signaling (AID 588535; active = well fitted inhibition curve with a large enough effect in the signal ratio, with a control signal flat, not every such curve was filed as active; the % refers to the signal ratio;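 as to max response: cells co-treated with a PPAR-delta agonist as stimulator during compound exposure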); details: HEK293T PPARd-UAS-bla, beta-lactamase FRET ratio, 18 h; 460 nm channel
Method in brief: (§1)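 Compounds tested in titration on PPAR-delta-UAS-bla HEK293T cells grown in charcoal/dextran-stripped serum (2%); beta-lactamase activity read via CCF4 emission at 460 and 530 nm.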

[6] = biological target: Peroxisome proliferator-activated receptor delta (Homo sapiens) (UniProt Q03181); assay: as above
Method in brief: as §1

[7] = biological target: Peroxisome proliferator-activated receptor gamma (Homo sapiens) (UniProt P37231); assay: qHTS assay for small molecule agonists of peroxisome proliferator-activated receptor gamma signaling (AID 588536; active = well fitted curve in the direction sought with a large enough effect in the signal ratio, with a control signal flat, not every such curve was filed as active; the % refers to the signal ratio)
Method in brief: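 Compound treatment: 16 h, 37 C, HEK293 GeneBLAzer cells. Detection: CCF4, 2 h RT. Values: Hill-fit EC50, efficacy as % of 2 uM rosiglitazone.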

[8] = biological target: Estrogen receptor (Homo sapiens) (UniProt P03372); assay: qHTS assay for small molecule antagonists of estrogen receptor alpha signaling (AID 588513; active = well fitted curve in the direction sought with a large enough effect in the signal ratio, with a control signal flat, not every such curve was filed as active; the % refers to the signal ratio)
Method in brief: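 Antagonist-mode qHTS in ER-alpha-UAS-bla HEK 293 cells: compound titration, 0.5nM estradiol for 18 h, CCF4 fluorescence, Hill-derived IC50.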

[9] = biological target: Estrogen receptor (Homo sapiens) (UniProt P03372); assay: qHTS assay for small molecule agonists of estrogen receptor alpha signaling (AID 588514; calls by dose curve; also: nearly all actives have a fitted effect of over 70% in size; also: potency is read from the fitted curve at half-maximal effect)
Method in brief: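 Read-out: CCF4 fluorescence from a beta-lactamase reporter in ER-alpha-UAS-bla HEK 293 cells after 18 hrs of compound exposure at 37 C. Normalized to 20 nM 17-beta-estradiol (100%) and DMSO (0%).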

[10] = biological target: Bile acid receptor (Homo sapiens) (UniProt Q96RI1); assay: qHTS assay for small molecule antagonists of farnesoid X receptor signaling (AID 588526; calls by dose curve; also: potency is read from the fitted curve at half-maximal effect)
Method in brief: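 Concentration-response titrations were fitted to the Hill equation for half-maximal inhibition and maximal response, with data normalised to 50 uM chenodeoxycholic acid and DMSO control wells. Cells: FXR-UAS-bla HEK293T, dialyzed FBS.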

[11] = biological target: Androgen receptor (Homo sapiens) (UniProt P10275); assay: qHTS assay for small molecule agonists of androgen receptor signaling (AID 588515; active = well fitted curve in the direction sought with a large enough effect in the signal ratio, with a control signal flat; the % refers to the signal ratio); details: AR-UAS-bla HEK293, beta-lactamase ratio, agonist 16 h; stronger effect = higher value
Method in brief: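 Stimulation of an AR-responsive β-lactamase reporter in GripTite HEK293 cells was measured after 16 h compound exposure at 37 °C, via CCF4 fluorescence after 2 h RT. EC50 from Hill fits, normalized to R1881 at 30 nM.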

[12] = biological target: Androgen receptor (Homo sapiens) (UniProt P10275); assay: qHTS assay for small molecule antagonists of androgen receptor signaling (AID 588516; active = well fitted curve in the direction sought with a large enough effect in the signal ratio, with a control signal flat, not every such curve was filed as active; the % refers to the signal ratio)
Method in brief: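 Compounds tested in titration against 10 nM R1881 in AR-responsive bla reporter HEK 293 cells; CCF4 fluorescence (460/530 nm) after 16 h exposure gave IC50 and efficacy.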

Sequence of Ubiquitin carboxyl-terminal hydrolase 1 (Homo sapiens) (O94782 whole entry, looked up): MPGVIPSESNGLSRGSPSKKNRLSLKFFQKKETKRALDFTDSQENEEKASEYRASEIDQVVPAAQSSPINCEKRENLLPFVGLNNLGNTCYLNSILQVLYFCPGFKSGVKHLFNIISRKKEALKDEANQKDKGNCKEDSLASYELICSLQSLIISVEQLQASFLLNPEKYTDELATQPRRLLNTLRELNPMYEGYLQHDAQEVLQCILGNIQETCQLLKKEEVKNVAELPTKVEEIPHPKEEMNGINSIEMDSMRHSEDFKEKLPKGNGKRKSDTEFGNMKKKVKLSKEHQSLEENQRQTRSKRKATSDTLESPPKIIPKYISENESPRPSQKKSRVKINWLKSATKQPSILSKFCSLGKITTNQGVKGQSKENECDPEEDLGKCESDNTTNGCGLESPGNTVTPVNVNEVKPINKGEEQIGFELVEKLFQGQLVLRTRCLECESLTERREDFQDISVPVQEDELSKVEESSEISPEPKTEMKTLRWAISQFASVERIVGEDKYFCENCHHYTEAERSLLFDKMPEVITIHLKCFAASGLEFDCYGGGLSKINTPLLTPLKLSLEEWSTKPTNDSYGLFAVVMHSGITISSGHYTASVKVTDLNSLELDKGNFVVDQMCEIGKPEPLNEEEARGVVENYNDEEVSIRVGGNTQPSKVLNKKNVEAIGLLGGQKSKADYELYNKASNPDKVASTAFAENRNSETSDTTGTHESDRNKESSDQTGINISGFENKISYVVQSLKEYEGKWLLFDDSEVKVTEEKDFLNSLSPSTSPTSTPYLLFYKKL
Sequence of Glucocorticoid receptor (Homo sapiens) (P04150 whole entry, looked up): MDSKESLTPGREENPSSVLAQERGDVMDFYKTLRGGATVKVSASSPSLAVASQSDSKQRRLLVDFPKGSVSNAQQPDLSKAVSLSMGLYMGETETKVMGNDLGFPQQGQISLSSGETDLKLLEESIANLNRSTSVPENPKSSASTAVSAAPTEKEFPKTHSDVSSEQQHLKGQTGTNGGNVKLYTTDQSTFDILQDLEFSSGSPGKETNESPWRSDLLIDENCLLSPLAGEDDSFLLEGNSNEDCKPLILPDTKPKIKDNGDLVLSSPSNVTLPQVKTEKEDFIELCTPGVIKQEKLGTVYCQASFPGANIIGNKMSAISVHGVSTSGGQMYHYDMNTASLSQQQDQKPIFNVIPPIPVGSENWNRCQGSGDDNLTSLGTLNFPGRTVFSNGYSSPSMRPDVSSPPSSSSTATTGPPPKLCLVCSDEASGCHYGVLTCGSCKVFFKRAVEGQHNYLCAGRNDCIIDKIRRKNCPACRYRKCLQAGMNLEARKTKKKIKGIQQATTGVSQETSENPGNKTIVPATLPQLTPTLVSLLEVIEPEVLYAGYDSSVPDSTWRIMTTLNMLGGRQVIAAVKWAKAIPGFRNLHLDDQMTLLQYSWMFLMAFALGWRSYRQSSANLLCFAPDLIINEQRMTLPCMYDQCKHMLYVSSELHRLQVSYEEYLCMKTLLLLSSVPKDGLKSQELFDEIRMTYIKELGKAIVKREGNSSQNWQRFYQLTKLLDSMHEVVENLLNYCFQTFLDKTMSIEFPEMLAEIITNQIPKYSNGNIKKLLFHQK
Sequence of Bile acid receptor (Homo sapiens) (Q96RI1 whole entry, looked up): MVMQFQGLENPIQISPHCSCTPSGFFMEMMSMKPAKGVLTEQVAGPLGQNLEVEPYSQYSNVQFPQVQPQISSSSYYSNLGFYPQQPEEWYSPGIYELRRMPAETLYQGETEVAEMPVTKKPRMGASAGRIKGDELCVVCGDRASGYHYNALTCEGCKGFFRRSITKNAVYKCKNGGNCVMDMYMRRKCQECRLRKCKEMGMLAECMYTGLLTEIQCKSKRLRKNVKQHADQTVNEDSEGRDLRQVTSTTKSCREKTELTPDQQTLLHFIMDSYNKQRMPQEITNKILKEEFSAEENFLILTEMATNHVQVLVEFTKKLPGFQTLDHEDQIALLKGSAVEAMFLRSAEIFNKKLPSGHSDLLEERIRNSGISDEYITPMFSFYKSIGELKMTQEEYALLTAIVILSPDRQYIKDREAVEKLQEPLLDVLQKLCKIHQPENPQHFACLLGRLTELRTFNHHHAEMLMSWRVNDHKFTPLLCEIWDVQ
Sequence of Peroxisome proliferator-activated receptor gamma (Homo sapiens) (P37231 whole entry, looked up): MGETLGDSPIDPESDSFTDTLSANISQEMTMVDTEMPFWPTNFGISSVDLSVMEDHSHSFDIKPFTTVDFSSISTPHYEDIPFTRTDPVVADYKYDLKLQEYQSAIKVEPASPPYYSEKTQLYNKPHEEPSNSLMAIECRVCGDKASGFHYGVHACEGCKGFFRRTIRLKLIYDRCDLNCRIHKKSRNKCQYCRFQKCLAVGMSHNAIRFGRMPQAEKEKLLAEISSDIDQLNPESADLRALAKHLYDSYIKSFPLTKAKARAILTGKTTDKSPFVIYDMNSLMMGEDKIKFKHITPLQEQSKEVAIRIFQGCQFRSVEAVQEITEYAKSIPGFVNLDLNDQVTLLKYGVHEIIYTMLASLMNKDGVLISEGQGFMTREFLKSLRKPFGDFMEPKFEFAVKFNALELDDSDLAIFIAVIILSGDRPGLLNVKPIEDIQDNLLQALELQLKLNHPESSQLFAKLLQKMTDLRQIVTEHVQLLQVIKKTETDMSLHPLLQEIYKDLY
Sequence of Estrogen receptor (Homo sapiens) (P03372 whole entry, looked up): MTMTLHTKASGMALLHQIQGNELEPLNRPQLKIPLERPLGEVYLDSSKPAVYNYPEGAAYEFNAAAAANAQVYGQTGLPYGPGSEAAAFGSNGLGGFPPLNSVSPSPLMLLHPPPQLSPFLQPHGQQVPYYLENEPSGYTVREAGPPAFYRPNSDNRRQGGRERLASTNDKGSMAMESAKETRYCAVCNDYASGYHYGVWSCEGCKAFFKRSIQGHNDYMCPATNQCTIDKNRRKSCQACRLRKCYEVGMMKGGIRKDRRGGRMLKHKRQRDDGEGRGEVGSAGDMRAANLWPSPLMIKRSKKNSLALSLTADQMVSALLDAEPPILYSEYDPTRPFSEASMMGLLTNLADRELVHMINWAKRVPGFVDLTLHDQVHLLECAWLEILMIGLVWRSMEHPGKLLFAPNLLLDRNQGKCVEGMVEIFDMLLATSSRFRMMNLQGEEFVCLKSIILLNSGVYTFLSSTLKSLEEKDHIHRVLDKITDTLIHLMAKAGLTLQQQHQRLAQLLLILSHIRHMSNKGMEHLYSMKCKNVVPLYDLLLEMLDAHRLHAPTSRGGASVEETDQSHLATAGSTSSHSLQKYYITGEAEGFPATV
Sequence of Androgen receptor (Homo sapiens) (P10275 whole entry, looked up): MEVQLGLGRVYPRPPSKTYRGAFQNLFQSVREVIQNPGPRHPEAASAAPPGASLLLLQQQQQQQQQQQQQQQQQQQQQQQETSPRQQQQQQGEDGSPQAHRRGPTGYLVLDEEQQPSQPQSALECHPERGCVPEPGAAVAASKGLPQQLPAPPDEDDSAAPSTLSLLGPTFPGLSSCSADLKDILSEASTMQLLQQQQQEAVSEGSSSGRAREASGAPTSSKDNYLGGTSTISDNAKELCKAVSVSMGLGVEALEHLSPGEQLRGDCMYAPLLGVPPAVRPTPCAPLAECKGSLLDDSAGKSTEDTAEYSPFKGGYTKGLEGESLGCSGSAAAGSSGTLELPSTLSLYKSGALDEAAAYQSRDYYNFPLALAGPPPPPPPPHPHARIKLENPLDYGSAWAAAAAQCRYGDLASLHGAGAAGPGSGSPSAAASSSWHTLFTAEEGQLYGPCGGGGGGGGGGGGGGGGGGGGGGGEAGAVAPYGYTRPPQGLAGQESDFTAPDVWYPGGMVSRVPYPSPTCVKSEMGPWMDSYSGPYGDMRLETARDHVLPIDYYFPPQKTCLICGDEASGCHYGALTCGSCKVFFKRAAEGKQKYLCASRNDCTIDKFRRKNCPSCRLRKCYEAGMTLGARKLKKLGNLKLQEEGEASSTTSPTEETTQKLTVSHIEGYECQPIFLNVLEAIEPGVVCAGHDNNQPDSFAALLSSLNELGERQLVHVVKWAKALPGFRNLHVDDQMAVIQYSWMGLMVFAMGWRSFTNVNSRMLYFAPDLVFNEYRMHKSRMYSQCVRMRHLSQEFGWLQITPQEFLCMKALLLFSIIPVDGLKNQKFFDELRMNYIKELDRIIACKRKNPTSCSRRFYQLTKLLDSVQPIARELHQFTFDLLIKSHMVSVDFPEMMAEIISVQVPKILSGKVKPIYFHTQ
Sequence of Peroxisome proliferator-activated receptor delta (Homo sapiens) (Q03181 whole entry, looked up): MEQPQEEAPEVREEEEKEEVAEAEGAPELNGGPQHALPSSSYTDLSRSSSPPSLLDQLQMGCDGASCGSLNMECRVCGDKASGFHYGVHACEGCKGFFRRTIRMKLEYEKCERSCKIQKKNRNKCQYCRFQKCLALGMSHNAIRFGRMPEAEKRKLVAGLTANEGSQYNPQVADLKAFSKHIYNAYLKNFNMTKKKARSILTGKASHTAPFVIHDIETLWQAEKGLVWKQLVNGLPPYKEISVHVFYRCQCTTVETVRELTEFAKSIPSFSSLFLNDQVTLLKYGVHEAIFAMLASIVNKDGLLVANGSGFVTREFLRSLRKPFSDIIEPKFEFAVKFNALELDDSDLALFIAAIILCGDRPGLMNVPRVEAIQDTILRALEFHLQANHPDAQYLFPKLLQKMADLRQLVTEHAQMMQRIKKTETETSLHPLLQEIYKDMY
Sequence of DNA dC->dU-editing enzyme APOBEC-3G (Homo sapiens) (Q9HC16 whole entry, looked up): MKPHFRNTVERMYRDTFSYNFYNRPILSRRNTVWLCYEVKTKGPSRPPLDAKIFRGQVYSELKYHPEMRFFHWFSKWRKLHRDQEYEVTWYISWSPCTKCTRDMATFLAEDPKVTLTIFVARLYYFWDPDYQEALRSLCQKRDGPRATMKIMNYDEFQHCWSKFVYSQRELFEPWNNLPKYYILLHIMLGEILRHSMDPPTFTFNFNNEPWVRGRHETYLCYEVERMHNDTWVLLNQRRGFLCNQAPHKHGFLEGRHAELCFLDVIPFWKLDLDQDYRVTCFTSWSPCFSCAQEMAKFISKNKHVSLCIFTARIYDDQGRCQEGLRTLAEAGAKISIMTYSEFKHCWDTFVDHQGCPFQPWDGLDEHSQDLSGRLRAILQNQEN

OCc1ccccc1O[C@@H]1O[C@H](CO)[C@@H](O)[C@H](O)[C@H]1O
Potency [1]: inactive
outcome [2]: inactive

Cc1c(C)c2c(c(C)c1O)CC[C@@](C)(CCC[C@@H](C)CCC[C@@H](C)CCCC(C)C)O2
Potency [1]: inactive

Cc1c(C)c2c(c(C)c1O)CC[C@@](C)(CCC[C@H](C)CCC[C@H](C)CCCC(C)C)O2
Potency [1]: inactive
outcome [2]: inactive

Nc1c(Br)cc(Br)cc1CNC1CCC(O)CC1 (stereo not given)
Potency [1]: inactive

Cc1ccccc1
Potency [1]: inactive
activation [3]: -1.45% (inactive) and 2.79% (inactive)
outcome [4]: inactive
max response [5]: 1.03% and 40.9%
outcome [6]: inactive
outcome [7]: inactive

CCCCC(CC)COC(=O)CC(C(=O)OCC(CC)CCCC)S(=O)(=O)O (stereo not given)
Potency [1]: 50.1 µM (active)
activation [3]: -0.211% (inactive)
outcome [4]: inactive
max response [5]: 46.2%
outcome [6]: inactive

CC1=C(/C=C/C(C)=C/C=C/C(C)=C/CO)C(C)(C)CCC1
outcome [2]: inactive
outcome [8]: inactive
Potency [9]: 3.16 µM (active)
outcome [7]: inactive

O=c1ccn([C@@H]2O[C@H](CO)[C@@H](O)[C@H]2O)c(=O)[nH]1
outcome [2]: inactive

COC(=O)[C@H]1[C@H]2CC3c4[nH]c5ccccc5c4CCN3C[C@@H]2CC[C@@H]1O (stereo not given in full)
outcome [2]: inactive

CCCCCCCC/C=C\CCCCCCCC(=O)O
Potency [1]: 35.5 µM (active)
outcome [8]: inactive
Potency [9]: inactive
Potency [10]: inactive
activation [3]: -2.91% (inactive) and 1.43% (inactive)
outcome [4]: inactive
max response [5]: 18% and 10.3%
outcome [6]: inactive
outcome [7]: inactive

CCCCC/C=C\C/C=C\CCCCCCCC(=O)O
outcome [8]: inactive
Potency [9]: inactive
Potency [10]: inactive
max response [5]: 53% and -23.8%
outcome [6]: inactive

C#CCOc1ccc2c(C)cc(=O)oc2c1
Potency [1]: inactive

CC(C)=O
outcome [8]: inactive
Potency [9]: inactive
activation [11]: 7.27% (inactive)
outcome [12]: inactive
max response [5]: -10.3%
outcome [6]: inactive
outcome [7]: inactive

CC(O)CO (stereo not given)
Potency [1]: inactive
outcome [8]: inactive
Potency [9]: inactive
Potency [10]: inactive
activation [3]: -4.49% (inactive) and -3.73% (inactive)
outcome [4]: inactive
max response [5]: 21.4% and -10.4%
outcome [6]: inactive
outcome [7]: inactive

CCCCCCCC(=O)O
Potency [1]: inactive
outcome [8]: inactive
Potency [9]: inactive
outcome [4]: inactive
outcome [7]: inactive

CC(=O)N[C@@H](CC(=O)O)C(=O)N[C@@H](CCC(=O)O)C(=O)O (Ac-Asp-Glu-OH)
Potency [1]: inactive
outcome [2]: inactive

CO[C@H](C(=O)[C@@H](O)[C@@H](C)O)C1Cc2cc3cc(O[C@H]4C[C@@H](O[C@H]5C[C@@H](O)[C@H](O)[C@@H](C)O5)[C@@H](O)[C@@H](C)O4)c(C)c(O)c3c(O)c2C(=O)[C@H]1O[C@H]1C[C@@H](O[C@H]2C[C@@H](O[C@H]3C[C@](C)(O)[C@H](O)[C@@H](C)O3)[C@H](O)[C@@H](C)O2)[C@H](O)[C@@H](C)O1 (stereo not given in full)
Potency [1]: inactive

CC1=C2[C@@H]([C@H](C)CC[C@H]2/C=C(\C)C(=O)O)[C@H](O)C1
outcome [8]: inactive
Potency [9]: inactive
Potency [10]: inactive
outcome [7]: inactive

Nc1ccn([C@H]2CS[C@@H](CO)O2)c(=O)n1
activation [3]: -2.07% (inactive)
outcome [4]: inactive
max response [5]: -4.56%
outcome [6]: inactive
outcome [7]: inactive

CC(C)(C)NC(=O)[C@@H]1C[C@@H]2CCCC[C@@H]2CN1C[C@@H](O)[C@H](Cc1ccccc1)NC(=O)[C@H](CC(N)=O)NC(=O)c1ccc2ccccc2n1
Potency [10]: 44.7 µM (active)

Cc1cn([C@H]2C[C@H](O)[C@@H](CO)O2)c(=O)[nH]c1=O
Potency [1]: inactive
outcome [2]: inactive

CCOC(C)=O
Potency [1]: inactive
outcome [8]: inactive
Potency [9]: inactive
activation [3]: -2.25% (inactive)
outcome [4]: inactive
max response [5]: -20.7%
outcome [6]: inactive
outcome [7]: inactive

CC1(C)C(C=C(Cl)Cl)C1C(=O)OCc1cccc(Oc2ccccc2)c1 (stereo not given)
Potency [1]: inactive
outcome [8]: inactive
Potency [9]: inactive
activation [11]: 4.68% (inactive) [middle of 4 runs]
outcome [12]: inactive
outcome [4]: inactive
outcome [6]: inactive

O=C(O)CN(CCN(CC(=O)O)CC(=O)O)CC(=O)O
Potency [1]: inactive
outcome [7]: inactive

CCOc1ccc2c(c1)C(C)=CC(C)(C)N2
activity change, negative = inhibition [1]: -8.83% [at 11.4 µM] (inactive)
outcome [8]: inactive
Potency [9]: inactive
activation [11]: 15.4% (inactive)
outcome [12]: inactive

CC1=CCC(C(C)(C)O)CC1 (stereo not given)
Potency [1]: inactive
outcome [8]: inactive
Potency [9]: inactive
activation [11]: 3.37% (inactive)
outcome [12]: inactive
Potency [10]: inactive
max response [5]: -21.9%
outcome [6]: inactive
outcome [7]: inactive
